# Results from PubChem BioAssay (NCI).
# The panel holds about 83,000 compounds, 20% with a hit somewhere; the sample as a whole holds those more often.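 Interpretation: 100, growth as untreated; towards 0, rising growth inhibition; 0, no net growth; 0 to -100, cell death. Compounds scoring below 10 were considered active.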 Unmarked numbers belong to inactive results. Activity calls are given as the source filed them.
# System: HL-60(TB) leukemia
# Test: NCI-60 one-dose screen, 48 h (100 = growth as untreated, 0 = no growth, -100 = all killed)
# Conditions: 10 µM unless noted
row,Compound,growth
1,CN(C)c1ccc(/C=C/C(=O)c2ccc(NC(=O)CN3C(=O)NC(C)(c4ccccc4)C3=O)cc2)cc1 (stereo unspecified),47.5%
2,COc1ccc(NC(=O)CSc2nnc(-c3ccc(-c4nc5ccc(Cl)cc5[nH]4)cc3)o2)cc1,61.5%
3,Cc1cc(C)cc(C(=O)Nc2cccc(-c3cn(-c4ccc(S(N)(=O)=O)cc4)nn3)c2)c1,75.8%
4,NS(=O)(=O)c1ccc(N2N=C(c3ccc(NC(=O)Nc4ccccc4)cc3)CC2c2ccc(Br)cc2)cc1 (stereo unspecified),-4.8% (active)
5,COc1ccc(-c2ccc(/C=N/NC(=O)c3[nH]c4ccc(Br)cc4c3-c3ccccc3)s2)cc1,95.6%
6,Cc1ccc(O)cc1Nc1nc(SCCN2CCOCC2)nc2c1cnn2CC(Cl)c1ccc(Br)cc1 (stereo unspecified),-49.7% (active)
7,COc1ccc2c(c1)C(=O)N(C)C2C1c2c(cc3c(c2OC)OCO3)CCN1C (stereo unspecified),-6.5% (active)
8,COc1ccc(N=Nc2c(N)nn3c(-c4ccc5c(c4)C=S=C5)ccnc23)cc1,37.7%
9,CC(=O)c1cc(C(=O)N2c3ccccc3Sc3ccccc32)n2ccc(C)cc12,33.3%
10,[2H]C([2H])([2H])Oc1ccc2ncc(C#Cc3cncc(C(=O)Nc4ccc(CN5CCN(C)CC5)c(C(F)(F)F)c4)c3)n2n1,-60.4% (active)
11,COc1ccc(/C(CSc2nnc(-c3c[nH]c4ccccc34)n2-c2ccccc2)=N/O)cc1,3.87% (active)
12,COc1ccc(-c2nc(Nc3ccccc3S(N)(=O)=O)c3ccccc3n2)cc1,88.5%
13,COc1ccc(N=Nc2c(N)nn3c(N)c(C#N)c(-c4ccc(F)cc4)nc23)cc1,74%
14,COc1cc(-c2nc3cc(Cl)c(Cl)cc3[nH]2)ccc1OCc1nnc(-c2cccs2)o1,72%
15,O=C(c1ccccc1)n1ccc(-c2cc3cc(Br)ccc3oc2=O)n1,-13.5% (active)
16,COc1cc(C2CC(c3ccccc3)=Nc3c(N)nc(N)nc3N2)ccc1Oc1nc(Nc2ccc(F)cc2)nc(N(C)C)n1 (stereo unspecified),26.1%
17,CCCn1c(NC(=O)c2cccc(C(N)=O)c2)nc2cc(CN3CCCCC3)ccc21,91.4%
18,CS(=O)(=O)Nc1cccc(-n2cnc3cc(-c4ccc(O)cc4)ccc32)c1,7.73% (active)

row,Compound,growth
1,Cn1cc(-c2cc(N)n3nc(-c4c[nH]c5ccc(Cl)cc45)cc3n2)c2cc(Br)cnc21,-60.4% (active)
2,O=c1oc2ccc(-c3ccc(F)cc3F)cc2c(=O)n1-c1ccc(Cl)c(C(F)(F)F)c1,1.38% (active)
3,CC1(C)CC[C@]2(C(=O)O)CC[C@]3(C)C(=CCC4[C@@]5(C)C[C@@H](O)[C@@H]6OC(c7ccc(F)cc7)OC[C@@]6(C)C5CC[C@]43C)C2C1 (stereo partly specified),3.11% (active)
4,O=C(NC(=S)N1CCN(c2ncnc3c2cnn3-c2ccccc2)CC1)c1ccc(Cl)cc1,95.5%
5,Cc1ccc(S(=O)(=O)c2nc(S(=O)(=O)c3ccc(C)cc3)c(Cl)s2)cc1,15.9%
6,CN(C)CCCNC(=S)Nc1ccc(/C=C/c2ccc(Cl)cc2)cc1,-22.4% (active)
7,O=C(CSc1nnc(-c2c[nH]c3ccccc23)n1-c1ccccc1)c1ccc(Br)cc1,44.5%
8,N/C(=N\c1nc2ccccc2s1)NC(=O)Nc1ccc(Cl)cc1Cl,-66% (active)
9,COc1cncc(-c2ccc3ncnc(N4CCc5ccc(Cl)cc54)c3c2)c1,-33.4% (active)
10,CN1CCN(c2ccc3c4c(cccc24)C(=O)N(c2cccc(-c4nn(-c5ccccc5)cc4-c4nc5ccccc5s4)c2)C3=O)CC1,102%
11,CCOC(=O)C1=C(N)N(c2ccccc2)C2=C(C(=O)CC(C)(C)C2)C1c1cccc(Cl)c1Cl (stereo unspecified),46.2%
12,NC(=S)Nc1cccc(NC(N)=S)c1,99.1%
13,CCC(C)(C)c1ccc(OCCCCN2CCN(c3ccncc3)CC2)cc1,-57.7% (active)
14,C[C@H](Nc1nc(NCCc2ccccc2)nc2ccccc12)c1ccccc1,-48.2% (active)
15,CC(=O)c1cc(C(=O)c2ccccc2)n2c1ccc1ccccc12,94.7%
16,O=C1NC(=NC2CCCCCC2)N/C1=C\c1ccc2ncoc2c1,30.1%
17,O=C(N/N=C/c1ccc(Br)o1)c1[nH]c2ccc(Br)cc2c1-c1ccccc1,-48.7% (active)
18,COc1ccc(-c2cc(C(=O)N=Nc3c(O)[nH]c4ccccc34)c3ccccc3n2)cc1,56.2%
